Data reported in PubChem BioAssay AID1159580 (chemical genetic matrix, 2015).
Out of some 5,500 compounds screened, about 2,000 (36%) were called active. Inconclusive results (about 18%) are left out. The list shows a part of the results. Unmarked numbers belong to inactive results. Cut-off read from the data, not from the text of the source: active = normalized growth mostly below about 0.91 (no sharp cut-off); inconclusive = no clear call, values can overlap the other calls; inactive = mostly above about 0.92.

Experiment: chemical genetic growth profiling, strain panel (AID 1159580);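 note: tested at 20 µM; growth read once vehicle control cultures reached saturation at 30 °C; 1 = growth at the plate median or of vehicle wells; lower values mean less growth of the strain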
Details: S. cerevisiae deletion strains, growth OD
[1] = locus YAL013W, strain DEP1, active compounds read low
[2] = locus YHR030C, strain SLT2, active compounds read low
[3] = locus YJR075W, strain HOC1, active compounds read low
[4] = locus YNL153C, strain GIM3, active compounds read low
[5] = locus YNL322C, strain KRE1, active compounds read low
[6] = locus YPL055C, strain LGE1, active compounds read low

Work on O=C1CC(=O)CC(c2ccc(Cl)c(Cl)c2)C1 yielded a normalized growth [1] of 0.982, a normalized growth (locus YBR229C, strain ROT2, active compounds read low) of 0.998 and a normalized growth (locus YDL101C, strain DUN1, active compounds read low) of 1.02. It also gave a normalized growth (locus YDR150W, strain NUM1, active compounds read low) of 1.04, a normalized growth (locus YEL061C, strain CIN8, active compounds read low) of 0.978 and a normalized growth (locus YGR078C, strain PAC10, active compounds read low) of 0.997. It also gave a normalized growth [2] of 1.04, a normalized growth (locus YHR087W, strain rtc3, active compounds read low) of 0.98 and a normalized growth (locus YJR043C, strain POL32, active compounds read low) of 1.01. The normalized growth [3] was 1.01, the normalized growth (locus YKL190W, strain CNB1, active compounds read low) was 0.998 and the normalized growth (locus YLR039C, strain RIC1, active compounds read low) was 0.959. It also gave a normalized growth (locus YLR058C, strain SHM2 (second series), active compounds read low) of 0.985, a normalized growth (locus YLR085C, strain ARP6, active compounds read low) of 0.983 and a normalized growth (locus YLR262C, strain YPT6, active compounds read low) of 0.949. It also gave a normalized growth (locus YML094W, strain GIM5, active compounds read low) of 0.99, a normalized growth (locus YMR219W, strain ESC1, active compounds read low) of 0.991 and a normalized growth (locus YMR263W, strain SAP30, active compounds read low) of 1.01. It also gave a normalized growth (locus YMR307W, strain GAS1, active compounds read low) of 1.02, a normalized growth [4] of 0.997 and a normalized growth (locus YNL298W, strain CLA4 (second series), active compounds read low) of 1. It also gave a normalized growth [5] of 0.976, a normalized growth (locus YNR030W, strain Alg12, active compounds read low) of 1 and a normalized growth [6] of 1.15. It also gave a normalized growth (locus YPL241C, strain CIN2, active compounds read low) of 1.01 and a normalized growth (locus YPR135W, strain CTF4, active compounds read low) of 1.22.

With CN[C@H]1CC[C@@H](c2ccc(Cl)c(Cl)c2)c2ccccc21 the normalized growth (locus YAL021C, strain ccr4, active compounds read low) was 0.529 (active), the normalized growth (locus YAL026C, strain drs2, active compounds read low) was 0.0645 (active) and the normalized growth (locus YAL030W, strain snc1, active compounds read low) was 0.985. For the same compound, the normalized growth (locus YBL061C, strain skt5, active compounds read low) was 0.864 (active), the normalized growth (locus YBR009C, strain hhf1, active compounds read low) was 0.82 (active) and the normalized growth (locus YBR023C, strain chs3, active compounds read low) was 0.858 (active). The normalized growth (locus YBR171W, strain sec66, active compounds read low) was 1.01, the normalized growth (locus YBR231C, strain swc5, active compounds read low) was 0.89 (active) and the normalized growth (locus YBR279W, strain paf1, active compounds read low) was 0.905 (active). The normalized growth (locus YCL011C, strain gbp2, active compounds read low) was 0.919, the normalized growth (locus YCL016C, strain dcc1, active compounds read low) was 0.866 (active) and the normalized growth (locus YCL061C, strain MRC1, active compounds read low) was 0.956. For the same compound, the normalized growth (locus YCL069W, strain vba3, active compounds read low) was 0.968, the normalized growth (locus YCR088W, strain abp1, active compounds read low) was 0.964 and the normalized growth (locus YDL005C, strain med2, active compounds read low) was 1.07. For the same compound, the normalized growth (locus YDL040C, strain nat1, active compounds read low) was 1.02, the normalized growth (locus YDR001C, strain nth1, active compounds read low) was 1.02 and the normalized growth (locus YDR069C, strain doa4, active compounds read low) was 0.639 (active). For the same compound, the normalized growth (locus YDR137W, strain rgp1, active compounds read low) was 1.29 [resistant] (active), the normalized growth (locus YDR159W, strain sac3, active compounds read low) was 1.05 and the normalized growth (locus YDR195W, strain ref2) was 1.47 [resistant] (active). For the same compound, the normalized growth (locus YDR297W, strain sur2, active compounds read low) was 0.976, the normalized growth (locus YDR334W, strain swr1, active compounds read low) was 1.04 and the normalized growth (locus YDR335W, strain msn5, active compounds read low) was 0.849 (active). The normalized growth (locus YDR392W, strain spt3, active compounds read low) was 0.939, the normalized growth (locus YEL003W, strain gim4, active compounds read low) was 0.898 (active) and the normalized growth (locus YEL037C, strain rad23, active compounds read low) was 0.953. For the same compound, the normalized growth (locus YEL061C, strain CIN8 (second series), active compounds read low) was 1, the normalized growth (locus YER015W, strain faa2, active compounds read low) was 0.634 (active) and the normalized growth (locus YER016W, strain bim1, active compounds read low) was 0.986. The normalized growth (locus YER111C, strain swi4, active compounds read low) was 1.01, the normalized growth (locus YER155C, strain BEM2 (second series), active compounds read low) was 1.01 and the normalized growth (locus YFR010W, strain ubp6, active compounds read low) was 0.605 (active). For the same compound, the normalized growth (locus YGL167C, strain pmr1, active compounds read low) was 1.04, the normalized growth (locus YGL173C, strain kem1, active compounds read low) was 0.799 (active) and the normalized growth (locus YGL227W, strain vid30, active compounds read low) was 1.02. For the same compound, the normalized growth (locus YGL240W, strain doc1, active compounds read low) was 1.06, the normalized growth (locus YGL253W, strain hxk2, active compounds read low) was 0.859 (active) and the normalized growth (locus YHR013C, strain ard1, active compounds read low) was 0.677 (active). The normalized growth (locus YHR027C, strain rpn1, active compounds read low) was 0.817 (active), the normalized growth [2] was 0.859 and the normalized growth (locus YHR079C, strain IRE1, active compounds read low) was 0.959. The normalized growth (locus YHR142W, strain chs7, active compounds read low) was 0.77 (active), the normalized growth (locus YJL092W, strain hpr5, active compounds read low) was 0.945 and the normalized growth (locus YJL095W, strain BCK1 (second series), active compounds read low) was 0.0692 (active). The normalized growth (locus YJL095W, strain BCK1, active compounds read low) was 0.935, the normalized growth (locus YJL115W, strain asf1, active compounds read low) was 1.03 and the normalized growth (locus YJL129C, strain trk1, active compounds read low) was 0.794 (active). For the same compound, the normalized growth (locus YJL154C, strain vps35, active compounds read low) was 1.02, the normalized growth (locus YJL164C, strain tpk1, active compounds read low) was 0.855 (active) and the normalized growth (locus YJL166W, strain qcr8, active compounds read low) was 0.862 (active). It also gave a normalized growth (locus YJR066W, strain TOR1, active compounds read low) of 0.929, a normalized growth (locus YKL160W, strain elf1, active compounds read low) of 0.931 and a normalized growth (locus YKR026C, strain gcn3, active compounds read low) of 0.999. The normalized growth (locus YKR091W, strain srl3, active compounds read low) was 1.02, the normalized growth (locus YLL001W, strain dnm1, active compounds read low) was 0.929 and the normalized growth (locus YLL026W, active compounds read low) was 0.942. The normalized growth (locus YLL041C, strain sdh2, active compounds read low) was 1.01, the normalized growth (locus YLR027C, strain aat2, active compounds read low) was 0.921 (active) and the normalized growth (locus YLR113W, strain HOG1, active compounds read low) was 0.936. The normalized growth (locus YLR221C, strain rsa3, active compounds read low) was 0.9 (active), the normalized growth (locus YLR258W, strain gsy2, active compounds read low) was 0.932 and the normalized growth (locus YLR262C, strain YPT6 (second series), active compounds read low) was 1.02. For the same compound, the normalized growth (locus YLR320W, strain mms22, active compounds read low) was 0.805 (active), the normalized growth (locus YLR342W, strain FKS1, active compounds read low) was 0.647 (active) and the normalized growth (locus YLR357W, strain rsc2, active compounds read low) was 1.17 [resistant] (active). The normalized growth (locus YLR370C, strain arc18, active compounds read low) was 0.703 (active), the normalized growth (locus YLR384C, strain iki3, active compounds read low) was 1.02 and the normalized growth (locus YML120C, strain ndi1, active compounds read low) was 0.983. The normalized growth (locus YMR058W, strain fet3, active compounds read low) was 0.661 (active), the normalized growth (locus YMR125W, strain sto1, active compounds read low) was 0.943 and the normalized growth (locus YMR129W, active compounds read low) was 1.03. The normalized growth (locus YMR205C, strain PFK2, active compounds read low) was 0.866 (active), the normalized growth (locus YMR231W, strain pep5, active compounds read low) was 0.0786 (active) and the normalized growth (locus YNL071W, strain lat1, active compounds read low) was 0.847 (active). The normalized growth (locus YNL183C, strain NPR1, active compounds read low) was 0.954, the normalized growth (locus YNL209W, strain ssb2, active compounds read low) was 0.846 (active) and the normalized growth (locus YNL248C, strain rpa49, active compounds read low) was 0.935. It also gave a normalized growth (locus YNL322C, strain KRE1 (second series), active compounds read low) of 1.08, a normalized growth (locus YNR049C, strain mso1, active compounds read low) of 0.996 and a normalized growth (locus YOR001W, strain rrp6, active compounds read low) of 0.928. For the same compound, the normalized growth (locus YOR070C, strain gyp1, active compounds read low) was 0.817 (active), the normalized growth (locus YOR080W, strain dia2, active compounds read low) was 0.982 and the normalized growth (locus YOR083W, strain WHI5, active compounds read low) was 0.824 (active). For the same compound, the normalized growth (locus YOR106W, strain vam3, active compounds read low) was 0.622 (active), the normalized growth (locus YOR231W, strain MKK1, active compounds read low) was 0.988 and the normalized growth (locus YOR265W, strain rbl2, active compounds read low) was 0.953. For the same compound, the normalized growth (locus YOR270C, strain vph1, active compounds read low) was 0.348 (active), the normalized growth (locus YOR290C, strain snf2, active compounds read low) was 0.852 (active) and the normalized growth (locus YPL051W, strain arl3, active compounds read low) was 0.776 (active). For the same compound, the normalized growth (locus YPL078C, strain atp4, active compounds read low) was 0.922, the normalized growth (locus YPL106C, strain sse1, active compounds read low) was 1.03 and the normalized growth (locus YPL240C, strain hsp82, active compounds read low) was 1.01. It also gave a normalized growth (locus YPL256C, strain CLN2, active compounds read low) of 0.969.

Compound CN[C@@H]1C[C@@H](c2ccc(Cl)c(Cl)c2)c2ccccc21 has a normalized growth [1] of 0.923, a normalized growth (locus YAL040C, strain CLN3, active compounds read low) of 1.02 and a normalized growth (locus YCL061C, strain MRC1 (second series), active compounds read low) of 0.942. For the same compound, the normalized growth (locus YDR363W, strain ESC2, active compounds read low) was 0.865 (active), the normalized growth (locus YER002W, strain NOP16, active compounds read low) was 1.06 and the normalized growth [3] was 0.958. For the same compound, the normalized growth [4] was 0.663 (active), the normalized growth (locus YNL175C, strain NOP13, active compounds read low) was 1 and the normalized growth (locus YNL197C, strain WHI3, active compounds read low) was 1.01. For the same compound, the normalized growth (locus YNL224C, strain SQS1, active compounds read low) was 1.07, the normalized growth [5] was 0.738 (active) and the normalized growth (locus YOR083W, strain WHI5 (second series), active compounds read low) was 0.826 (active). It also gave a normalized growth [6] of 0.927.
